Screening results: PubChem, National Center for Advancing Translational Sciences (NCATS)
PI5P4K alpha inh – qHTS for Inhibitors of phosphatidylinositol 5-phosphate 4-kinase (PI5P4K) | Phosphatidylinositol 5-phosphate 4-kinase type-2 alpha (Homo sapiens), P48426 | PI5P4Kalpha enzyme, ADP-Glo luminescence, 60 min; active compounds read low | max response, % | 330,000 compounds, 1.2% hits | AID 652105, 2013; active means max response of -50% or lower; inconclusive means between -30% and -50%; inactive means -30% or higher; further: value at the top dose of about 77 µM; on the % scale 0 is the no-effect control and ±100 the full control effect
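Enzyme plus substrate dispensed, test compounds pinned in, then ATP (5 microM final) added. After 60 min at RT, ADP-Glo reagent 1 for 45 min and reagent 2 for 30 min preceded luminescence imaging.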
Pol kappa inh – qHTS for Inhibitors of Polymerase Kappa; 400,000 compounds, 0.53% hits; purified Pol kappa, fluorescent DNA synthesis assay, 10 min; Potency, µM (top dose mostly 107 µM), for the others: at the top dose activity, negative = inhibition, usual class: inhibitors; further: potency means the concentration at half of the fitted maximal effect; on the % scale 0 is the no-effect control and ±100 the full control effect
Target sequence (Q9UBT6 whole entry, looked up): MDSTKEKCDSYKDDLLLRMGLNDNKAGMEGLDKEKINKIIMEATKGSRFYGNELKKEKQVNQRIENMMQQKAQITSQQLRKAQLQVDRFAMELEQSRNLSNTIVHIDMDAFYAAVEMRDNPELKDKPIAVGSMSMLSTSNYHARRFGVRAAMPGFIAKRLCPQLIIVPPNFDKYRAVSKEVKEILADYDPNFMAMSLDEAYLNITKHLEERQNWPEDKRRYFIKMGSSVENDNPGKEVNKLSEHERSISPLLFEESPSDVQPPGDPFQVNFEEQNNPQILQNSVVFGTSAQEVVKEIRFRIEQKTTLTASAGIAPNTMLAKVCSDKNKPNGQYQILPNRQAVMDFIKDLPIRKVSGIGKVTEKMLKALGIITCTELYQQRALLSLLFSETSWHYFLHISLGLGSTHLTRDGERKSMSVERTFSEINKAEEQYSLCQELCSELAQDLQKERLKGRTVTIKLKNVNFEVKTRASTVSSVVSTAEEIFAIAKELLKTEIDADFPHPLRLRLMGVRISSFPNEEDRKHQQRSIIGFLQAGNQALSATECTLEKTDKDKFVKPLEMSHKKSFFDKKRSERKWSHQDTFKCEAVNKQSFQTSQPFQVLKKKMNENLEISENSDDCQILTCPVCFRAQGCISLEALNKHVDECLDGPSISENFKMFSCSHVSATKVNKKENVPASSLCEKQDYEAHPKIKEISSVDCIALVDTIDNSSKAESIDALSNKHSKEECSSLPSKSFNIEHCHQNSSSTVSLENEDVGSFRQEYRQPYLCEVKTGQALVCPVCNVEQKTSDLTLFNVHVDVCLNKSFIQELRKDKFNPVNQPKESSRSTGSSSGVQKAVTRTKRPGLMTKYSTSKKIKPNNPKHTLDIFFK
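10 nM Pol kappa was preincubated with compounds for 15 min at room temperature. Reaction started with 50 nM (final) substrate. Fluorescence read kinetically at 0 and 10 min.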
POLI inh – qHTS for Inhibitors of Polymerase Iota; Potency, µM (series often up to 115 µM), for inactives: top-dose activity, negative = inhibition, hits mostly inhibitors; 390,000 compounds, 1% hits; DNA polymerase iota (Homo sapiens), Q9UNA4; Pol iota fluorescent replication assay, 10 min; further: potency means the concentration at half of the fitted maximal effect
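Fluorescent replication assay read twice, at 0 min and 10 min after adding 50 nM (final) substrate. Enzyme (10 nM) and compounds were first incubated 15 min at room temperature; enzyme-free buffer wells were negative controls.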
Pol beta inh – qHTS Assay for Inhibitors of DNA Polymerase Beta. Potency, µM (titrated, usually from 114 µM), for the others: at the top dose activity change, negative = inhibition, most hits filed as inhibitors. P06746. 340,000 compounds, 1.3% hits. Pol beta primer extension/strand displacement, fluorescence kinetic. AID 485314, 2010; further: potency means the concentration at half of the fitted maximal effect; on the % scale 0 is the no-effect control and ±100 the full control effect
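Enzyme-only controls used 10 nM Pol beta; buffer lacking enzyme served as negative control. Compound preincubated 15 min, then 50 nM substrate added; 0 and 10 min reads at room temperature.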
Pol eta inh – qHTS for Inhibitors of Polymerase Eta; recombinant Pol eta, fluorescent DNA replication assay; AID 588591, 2011; 390,000 compounds, 1.2% hits; Potency, µM (top dose mostly 114 µM), without a hit: top-dose activity change, negative = inhibition, hits mostly inhibitors; further: potency means the concentration at half of the fitted maximal effect; on the % scale 0 is the no-effect control and ±100 the full control effect
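Pol eta (10 nM) was preincubated with compounds for 15 min at room temperature, after which fluorescent replication substrate (50 nM final) was added to start the reaction. Fluorescence was read kinetically at 0 and 10 min.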
WRN inhibitor – qHTS for Inhibitors of WRN Helicase | Bifunctional 3'-5' exonuclease/ATP-dependent helicase WRN (Homo sapiens), Q14191 | WRN helicase unwinding, fluorescent forked duplex, kinetic | Potency, µM (doses to about 114 µM), inactives show top-dose activity change, negative = inhibition, usual class: inhibitors | 360,000 compounds, 0.46% hits | AID 651768, 2012; further: potency means the concentration at half of the fitted maximal effect; on the % scale 0 is the no-effect control and ±100 the full control effect; nearly all actives have a fitted effect of over 55% in size
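WRN at 20 nM final was preincubated with compound for 15 min at room temperature; reaction started with 100 nM forked duplex oligonucleotide carrying fluorophore and quencher plus 2 mM ATP (final). Unwinding followed kinetically by red fluorescence (ex 525/em 598 nm).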
* hit, by the source's call; [ ] = another dose, or the depositor's remark. A selection: hits, their analogues and other compounds. The true share with any hit is near 2.8%. Unless noted, the call rests on the fitted dose curve; in most records, active means well fitted curve in the direction sought with a large enough effect; inconclusive means small, poorly fitted or top-dose-only effect, or another doubt; inactive means no such curve, though single readings can be large; an effect the other way counts as inactive or inconclusive.

CN(C)c1ccc(/C=C2\CCc3ccccc32)cc1 was read as Pol kappa inh 4.8% and POLI inh -11.3%.
For COc1cc(Cl)c(C)cc1NC(=O)c1cc2ccc3cccnc3c2[nH]1 the results were Pol kappa inh -6.5%, POLI inh inconclusive, Pol beta inh 39.8µM* and Pol eta inh inconclusive.
Screening CCOC(=O)C1=C(CS(=O)(=O)c2ccc(F)cc2)NC(=O)NC1c1ccc(O)c(O)c1 (stereo unspecified) returned PI5P4K alpha inh 4.8, Pol kappa inh 44.7µM*, POLI inh 25.1µM*, Pol beta inh inconclusive, Pol eta inh inconclusive and WRN inhibitor -4.5%[11.6 µM].
`Cc1ccc(-c2cc(C(=O)Nc3ccc(S(=O)(=O)Nc4ncccn4)cc3)c3ccccc3n2)cc1` gave PI5P4K alpha inh inconclusive, Pol kappa inh -3.0%, POLI inh -10.9%, Pol beta inh inconclusive, Pol eta inh inconclusive and WRN inhibitor -16.3%.
For CCN(CC)C(=O)CSc1nc2sc3c(c2c(=O)n1CCOC)CCC3 the results were PI5P4K alpha inh 1.4, Pol kappa inh -21.9%, POLI inh 12.8%, Pol beta inh 8.5%, Pol eta inh -1.1% and WRN inhibitor -3.1%.
`CCn1nc(C)c(CNC(=O)C2CCC(=O)N(CCc3ccc(OC)cc3)C2)c1C` (stereo unspecified) gave PI5P4K alpha inh -0.3, Pol kappa inh -5.7%, POLI inh 7.0%, Pol beta inh 1.0%, Pol eta inh -2.1% and WRN inhibitor -8.4%.
For COc1ccc(NC(=O)C2CCC(CNS(=O)(=O)c3cccc4nsnc34)CC2)cc1OC (stereo unspecified) the results were Pol kappa inh -23.3%, POLI inh 25.8%, Pol beta inh 7.8% and Pol eta inh -13.7%.
`CC(=O)NC(Cc1ccc(F)cc1)C(=O)NC1CCN(C(=O)Nc2ccccc2C)CC1` (stereo unspecified) gave PI5P4K alpha inh -4.1, Pol kappa inh 0.0%, POLI inh 5.1%, Pol beta inh 11.1%, Pol eta inh -7.3% and WRN inhibitor 3.6%.
`NC(=S)NNc1c(F)c(F)c(F)c(F)c1F` gave PI5P4K alpha inh -54.1*, Pol kappa inh 1.9%, POLI inh 92.1%, Pol beta inh -2.7%, Pol eta inh -14.8% and WRN inhibitor -2.8%.
For O=C(CNC(=O)c1ccccc1C(F)(F)F)N/N=C/c1cccs1 the results were PI5P4K alpha inh -3.3, Pol kappa inh 5.6%, POLI inh -16.1%, Pol beta inh 1.0%, Pol eta inh 6.5% and WRN inhibitor -2.8%.
Screening COc1cc(/C=C/C(=O)OCC(=O)Nc2ccc(Cl)cn2)ccc1O returned PI5P4K alpha inh -21.7, Pol kappa inh inconclusive, POLI inh 35.5µM*, Pol eta inh 56.2µM* and WRN inhibitor 4.2%[11.6 µM].
O=C(CCN1C(=O)/C(=C/c2ccc(F)cc2)SC1=S)Nc1cc([N+](=O)[O-])ccc1O was read as PI5P4K alpha inh 2.5, Pol kappa inh -9.1%[60.1 µM], POLI inh inconclusive, Pol beta inh 44.7µM*, Pol eta inh -0.3% and WRN inhibitor -4.2%.
`COc1ccc(CN(C(=O)/C=C/c2ccco2)C2CCS(=O)(=O)C2)cc1OC` (stereo unspecified) gave PI5P4K alpha inh -1.5, Pol kappa inh inconclusive, POLI inh 79.4µM*, Pol beta inh 5.7%, Pol eta inh 4.6% and WRN inhibitor -13.1%.
For Cc1ccc(N2CC(NC(=O)c3ccc(S(=O)(=O)N(C)C)cc3)CC2=O)cc1C (stereo unspecified) the results were Pol kappa inh -7.6%[60.1 µM], POLI inh 17.6%, Pol beta inh 1.1% and Pol eta inh -6.7%.
Screening CCC(c1nnnn1-c1ccc2c(c1)OCCO2)N1CCc2ccccc2C1 (stereo unspecified) returned PI5P4K alpha inh 11.8 and WRN inhibitor -2.5%.
Screening Cc1cccc(-n2c(CNC(=O)c3cccc(F)c3)nnc2SCC(=O)Nc2ccccc2F)c1 returned Pol kappa inh -5.8%, POLI inh -3.3%, Pol beta inh 28.8% and Pol eta inh 1.0%.
